eLon inh: inhibits E. coli Lon protease | P0A9M0 | purified E. coli Lon protease, fluorescence polarization | inhibition, % at 7.94 µM | 360,000 tested, 0.42% active | AID 602123; in the data active = inhibition above about 13%, passing the limit was not always enough;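 also: 0% = enzyme with probe and DMSO and 100% = no enzyme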
Target sequence (P0A9M0 whole entry, looked up): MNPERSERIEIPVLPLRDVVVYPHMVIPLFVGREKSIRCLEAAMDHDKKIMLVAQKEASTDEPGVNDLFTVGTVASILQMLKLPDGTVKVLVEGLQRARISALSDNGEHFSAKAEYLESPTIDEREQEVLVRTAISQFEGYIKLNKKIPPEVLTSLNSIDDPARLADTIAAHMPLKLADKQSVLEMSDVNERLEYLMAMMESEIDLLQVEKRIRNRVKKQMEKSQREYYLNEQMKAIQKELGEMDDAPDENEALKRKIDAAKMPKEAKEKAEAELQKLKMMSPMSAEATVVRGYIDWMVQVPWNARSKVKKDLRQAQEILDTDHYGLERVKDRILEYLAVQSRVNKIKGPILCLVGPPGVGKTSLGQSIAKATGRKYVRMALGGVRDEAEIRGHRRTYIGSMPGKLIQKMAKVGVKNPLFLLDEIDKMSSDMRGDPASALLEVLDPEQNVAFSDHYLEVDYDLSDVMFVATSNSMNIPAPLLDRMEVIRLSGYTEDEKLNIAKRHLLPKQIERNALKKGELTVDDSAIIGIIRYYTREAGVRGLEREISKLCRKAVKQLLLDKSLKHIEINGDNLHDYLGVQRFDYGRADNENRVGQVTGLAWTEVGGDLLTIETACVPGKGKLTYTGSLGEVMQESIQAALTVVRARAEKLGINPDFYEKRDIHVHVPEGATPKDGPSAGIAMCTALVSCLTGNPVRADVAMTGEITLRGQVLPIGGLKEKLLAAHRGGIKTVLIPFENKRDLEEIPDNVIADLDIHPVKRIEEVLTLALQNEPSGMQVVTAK
GLD-1 RNA inh: GLD-1-TGE RNA interaction inhibition (C. elegans); Q17339; purified GLD-1 + fluorescein TGE RNA, fluorescence polarization; inhibition, % at 5.96 µM; 320,000 tested, 0.44% active; AID 2280;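 active = percent inhibition above a per-plate cutoff, the plate mean of test compounds plus 3 SD, cut at about 30% in these data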;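 also: 0% = DMSO wells with GLD-1 and probe and 100% = wells lacking GLD-1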
MEX-5 binding: C. elegans MEX-5 TCR-2 RNA binding activity | Q9XUB2 | MEX-5/FITC-TCR2 RNA binding, fluorescence polarization; active compounds read low | activity score (negative = inhibition of binding), % at 10 µM | 300,000 tested, 0.38% active;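 active = inhibition past about -25% in most replicates, and total fluorescence under double the plate's negative control median, limit read from the data; inconclusive = replicates evenly split on the limit, or fluorescence at least double controls; inactive = too little inhibition in most replicates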;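 also: 0% = DMSO and -100% = 5 µM competing unlabeled TCR2 RNA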
Bcl-xL primary: blocks human Bcl-xL binding to Bim BH3 peptide | inhibition, % at 10.9 µM | GST-Bcl-xL / FITC-Bim BH3 peptide fluorescence polarization | Q07817 | 320,000 tested, 0.7% active;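 active = inhibition above the mean of all tested compounds plus 3 SD, cutoff set per campaign, cut at about 30% in these data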;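 also: 0% = DMSO wells and 100% = unlabeled Bim-BH3 peptide competitor; inhibitors lower millipolarization by displacing the labeled peptide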
EBV gp42 inh: EBV gp42 inhibition; AID 1085; Fluorescence polarization binding assay, mP read-out; inhibition, % (tested at 21.74 µM); 220,000 tested, 0.42% active; Q1HVG2; in the data active = inhibition above about 50%
MCL1-BIM inh: inhibitors of human MCL1 binding to BIM-BH3 peptide; Q07820; GST-MCL1 / FITC-Bim-BH3 fluorescence polarization; inhibition, % at 10.9 µM; 320,000 tested, 0.68% active; AID 2057;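 active = inhibition above the mean inhibition of all tested compounds plus 3 SD, set per campaign, cut at about 40% in these data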;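 also: 0% = DMSO wells and 100% = unlabeled Bim-BH3 peptide control; higher means more loss of mP so more displacement of Bim peptide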
E coli Lon conf: E. coli Lon inhibition confirmation; 1,400 tested, 31% active; inhibition, % at 7.94 µM; shares compounds with eLon inh; purified E. coli Lon, fluorescence polarization; AID 602230; in the data active = inhibition above about 16%;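 also: 0% = enzyme with probe and DMSO and 100% = no enzyme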
Numbers without * were called inactive; u = inconclusive; x = not tested or not shown; + = active, no number; ! = not confirmed by another sample. Only some compounds are listed: those with a hit (about 1.4% of all), similar ones and a draw of the others.

SMILES	eLon inh	GLD-1 RNA inh	MEX-5 binding	Bcl-xL primary	EBV gp42 inh	MCL1-BIM inh	E coli Lon conf
O=C(COc1cccc(C(F)(F)F)c1)Nc1cccc(S(=O)(=O)NC2=NCCCCC2)c1	4	x	x	x	x	x	x
CCC(Oc1ccccc1)C(=O)NCCCN1CCOCC1 (stereo not given)	9	-2	0	1	x	2	x
c1cncc(Nc2c3ccccc3nc3ccccc23)c1	25*	11	3	8	x	10	-5
c1ccc(C2OC3c4cccc5cccc(c45)C3N2c2ccccc2)cc1 (stereo not given)	56*	8	1	10	-14	12	2
COCCNc1nc(C)cc(-c2cc(C(=O)Nc3ccccc3)on2)n1	29*	-5	2	2	x	4	3
O=C(Nc1cccc(S(=O)(=O)N2CCCCCC2)c1)C1CC(=O)N(c2ccc3c(c2)OCCO3)C1 (stereo not given)	22*	1	0	-6	x	-1	-14
O=C1CCCc2ccccc2N1Cc1ccccc1Cl	-5	8	3	2	-13	1	x
Cc1ccc(S(=O)(=O)N2CCc3cc4c(cc3C2C)OCCCO4)cc1 (stereo not given)	18*	8	1	-2	x	-3	2
Cc1cc2cc(CNC(=O)Nc3ccc(Cl)c(Cl)c3)ccc2n1C	23*	15	1	7	-19	15	13
CC(C)(C)OC(=O)N1Cc2ccccc2C[C@H]1C(=O)NCC(=O)NC1CCCCC1	0	3	0	6	x	-1	x
Cn1ccc2c(-c3ccc(C(=O)O)cc3)cc3c(c21)C1CCC3C1 (stereo not given)	2	x	x	x	x	x	x
CCCCCC(C)NC(=O)c1cc(S(=O)(=O)N2CCCCC2)ccc1N1CCOCC1 (stereo not given)	22*	7	x	5	x	3	6
COC(=O)c1ccc(OC(=O)c2cccnc2SC)cc1	88*	-8	-4	-8	x	-10	-16
COc1ccc(C(=O)NNC2=CC(=O)CC(C)(C)C2)cc1OC	17*	3	-11	1	-17	-12	1
CCn1c(SCC(=O)N2CC(C)OC(C)C2)nc2c([nH]c3ccccc32)c1=O (stereo not given)	2	7	1	5	x	2	x
O=C(C1COc2ccccc2O1)N1CCN(c2ccccc2Cl)CC1 (stereo not given)	-1	6	4	6	-2	1	x
O=C1CCC(C(=O)N2CCCC(C(=O)c3ccc4ccccc4c3)C2)=NN1 (stereo not given)	13*	2	4	4	x	9	-7
CN(C)S(=O)(=O)c1ccc(Cl)c(C(=O)NNC(=O)Cc2nc3ccccc3n2C)c1	+	13	x	2	x	9	3
O=C1C2C3c4ccccc4C(c4ccccc43)C2C(=O)N1Cc1ccco1 (stereo not given)	20*	3	-1	4	x	7	4
CCN(CC)S(=O)(=O)c1ccc(NC(=O)CC(NC(C)=O)c2ccccc2)cc1 (stereo not given)	17*	-2	0	5	-15	-3	-5
COC(=O)[C@H](CC(C)C)NC(=O)CC[C@H]1O[C@@H](n2ccc(=O)[nH]c2=O)[C@H](O)[C@@H]1O	-4	x	x	x	x	x	x
CCOc1ccccc1OCC(=O)Nc1cccc(S(=O)(=O)N2CCCCCC2)c1	60*	-6	-1	1	x	1	-6
COCCCN1C(=O)C(CC(=O)NCc2cccc3ccccc23)CC(C(=O)N(C)C)=C1C (stereo not given)	0	x	x	x	x	x	x
Oc1ccc(Nc2nc(-c3ccccc3F)nc3ccccc23)cc1	17*	4	0	2	x	6	8
Cc1ccc(NC(=O)c2ccc3nsnc3c2)c(Cl)c1	2	1	-2	1	x	5	x
SMILES	eLon inh	GLD-1 RNA inh	MEX-5 binding	Bcl-xL primary	EBV gp42 inh	MCL1-BIM inh	E coli Lon conf
COc1ccc(/C=N/NC(=O)CCSc2nc3ccccc3s2)cc1OC	-1	3	-2	4	-2	6	x
CCOc1ccc(-n2c(Cc3cc(=O)[nH]c(=O)[nH]3)nnc2SCC(=O)OC)cc1	16*	7	-3	6	-28	4	13
CCn1cnc2cc(NCc3ccc(C)cc3)ccc21	117*	-3	-3	6	-7	10	1
CCn1nc(C)cc1-c1nnc(Sc2ncc([N+](=O)[O-])s2)n1C	-2	0	0	8	x	6	x
O=C(c1cccs1)N(CC1CCCO1)c1nc(-c2ccccc2)cs1 (stereo not given)	17*	3	-1	4	-7	7	17*
CCN1C(=O)c2ccccc2S(=O)c2ccc(C(=O)N3CCCCCC3)cc21 (stereo not given)	45*	-7	3	-1	-7	-4	-52
O=C(CN1CCN(C(=O)C2COc3ccccc3O2)CC1)Nc1ccccc1 (stereo not given)	8	7	2	8	-12	-3	x
CCOC(=O)C1=CCN(S(=O)(=O)c2ccccc2C)C1c1cccc(C)c1 (stereo not given)	-5	x	x	x	x	x	x
COCCN(C(=O)C1=COCCO1)c1c(N)n(CC(C)C)c(=O)[nH]c1=O	24*	18	x	12	x	4	7
Oc1c(N=Nc2nn[nH]n2)ccc2ccccc12	48*	x	x	x	x	x	25*
O=S(=O)(c1cccc2cccnc12)N1CCCCC1	-14	2	4	6	x	-1	x
Cc1ccc(SCc2cc(=O)n3ccsc3n2)c(C)c1	x	6	1	3	2	9	x
Cc1ccc(CNc2ccc(O)cc2)cc1	20*	x	-2	x	-7	x	-25
COc1ccc(C2Nc3ccccc3NC3=C2C(=O)CC(C)(C)C3)cc1OC (stereo not given)	-3	4	-3	4	x	11	x
O=C(Cc1c(F)cccc1Cl)Nc1ccccc1-c1ccccc1	20*	2	0	5	x	9	-26
Cc1oc2ccc(Br)cc2c(=O)c1-c1nn[nH]n1	21*	-5	0	1	-12	4	-68
Cc1cc(Br)c(NC(=O)COC(=O)C2CCCCC2)c(Br)c1	-2	-1	x	x	x	x	x
Cc1cc(-n2cnc(-c3cn[nH]c3C)n2)no1	12	5	0	6	-11	8	x
CCOC(=O)c1c(C)oc2c1c(C(c1ccccc1)N1CCOCC1)c(O)c1ccccc12 (stereo not given)	5	9	0	1	-23	3	x
CCN1C(=O)c2ccccc2S(=O)c2ccc(C(=O)N3CCN(C(=O)c4ccco4)CC3)cc21 (stereo not given)	-13	4	-3	-3	-15	0	x
CC(=O)N1CCN(S(=O)(=O)c2ccc(S(=O)(=O)N3CCCC(C)C3)cc2)CC1 (stereo not given)	22*	0	-1	2	x	-3	-14

Source: PubChem BioAssay
